# Laboratory results: article PMC4336329 (PLoS ONE, 2015)
# Screen size: about 310,000 compounds; about 2,200 (0.71%) showed an effect of 50% or more. The effect is printed as a negative number. For the sample, strong results were picked, then their nearest neighbours and some compounds at random.
# Target: human ether-à-go-go-related gene (hERG) potassium channel (human, UniProt Q12809)
# Test: primary screen, population patch clamp on CHO cells stably expressing hERG; higher = less effect of the substance
# human ether-à-go-go-related gene (hERG) potassium channel, sequence (Q12809 whole entry, looked up): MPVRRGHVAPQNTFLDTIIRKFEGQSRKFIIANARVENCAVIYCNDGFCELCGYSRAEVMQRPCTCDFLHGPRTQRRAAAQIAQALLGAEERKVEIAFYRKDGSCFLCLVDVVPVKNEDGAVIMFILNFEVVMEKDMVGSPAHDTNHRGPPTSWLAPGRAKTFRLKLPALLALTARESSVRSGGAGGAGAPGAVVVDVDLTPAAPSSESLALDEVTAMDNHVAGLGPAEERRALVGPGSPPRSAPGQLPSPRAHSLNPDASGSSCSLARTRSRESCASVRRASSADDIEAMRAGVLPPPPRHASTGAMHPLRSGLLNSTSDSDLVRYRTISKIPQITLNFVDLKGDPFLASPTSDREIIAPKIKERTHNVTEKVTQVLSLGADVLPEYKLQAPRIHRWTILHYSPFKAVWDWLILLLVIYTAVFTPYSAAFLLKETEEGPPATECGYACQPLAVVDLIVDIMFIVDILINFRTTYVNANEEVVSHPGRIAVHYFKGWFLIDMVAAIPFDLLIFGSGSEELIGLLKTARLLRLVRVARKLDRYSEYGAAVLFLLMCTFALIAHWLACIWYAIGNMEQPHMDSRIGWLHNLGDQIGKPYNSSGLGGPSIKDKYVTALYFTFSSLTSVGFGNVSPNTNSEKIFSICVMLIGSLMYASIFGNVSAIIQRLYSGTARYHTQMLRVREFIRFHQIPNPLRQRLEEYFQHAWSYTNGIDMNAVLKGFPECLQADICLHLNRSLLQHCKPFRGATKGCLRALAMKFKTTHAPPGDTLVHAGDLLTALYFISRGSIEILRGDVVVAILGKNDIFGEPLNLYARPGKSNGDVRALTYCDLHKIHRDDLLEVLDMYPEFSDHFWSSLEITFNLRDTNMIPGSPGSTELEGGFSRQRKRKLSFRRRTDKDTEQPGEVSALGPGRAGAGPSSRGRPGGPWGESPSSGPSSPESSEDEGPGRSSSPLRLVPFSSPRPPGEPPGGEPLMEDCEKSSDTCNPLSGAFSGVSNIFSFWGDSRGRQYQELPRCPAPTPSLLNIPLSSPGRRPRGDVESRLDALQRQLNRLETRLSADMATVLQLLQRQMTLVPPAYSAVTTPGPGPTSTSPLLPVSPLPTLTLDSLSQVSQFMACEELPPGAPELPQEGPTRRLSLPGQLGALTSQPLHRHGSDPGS
row,SMILES,"hERG current change (%, negative = inhibition) at 1uM"
1,COc1ccc(CNC(=S)Nc2ccc(-c3ccccc3)cc2)cc1,6.99%
2,CCOC(=O)c1nc(Nc2ccc(C(=O)O)cc2)c2ccccc2n1.Cl,11.2%
3,O=C(CCN1CCN(c2ccccc2F)CC1)Nc1ccccc1Cl,7.43%
4,CCc1ccc(-c2nc(CN3CCC(C(=O)NCc4ccc(F)cc4)CC3)c(C)o2)cc1,-12.4%
5,O=C(Cn1c(C(=O)N2CCN(C3CCCC3)CC2)cc2sccc21)c1ccccc1,-51%
6,Cc1ccc(C(=O)NC2CCN(S(=O)(=O)c3ccc(F)cc3)CC2)cc1,9.73%
7,CCCOc1ccc(N2CC(C(=O)Nc3ccccc3C(=O)NC)CC2=O)cc1 (centres unmarked),-56.5%
8,CN(C)CCCOc1ccc2c(c1)Sc1ccccc1CC2=O.Cl,-53.3%
9,N=c1c(C(=O)NCc2ccco2)cc2c(=O)n3ccccc3nc2n1Cc1ccccc1,-81.6%
10,O=C(O)C1CCC(=O)N1C1c2ccccc2Oc2ccccc21 (centres unmarked),7.76%
11,COc1ccccc1N1CCN(c2ccnc3cc(Cl)ccc23)CC1,7.78%
12,CCC(=O)N1c2ccc(S(=O)(=O)N3CCN(C)CC3)cc2CC1C (centres unmarked),4.4%
13,O=C(c1ccc2c(c1)OCO2)C1CCCN(Cc2cn[nH]c2-c2ccccc2)C1 (centres unmarked),-67.3%
14,Cc1cccc2cc(CN(Cc3ccc(F)cc3)C(=O)N3CCOCC3)c(=O)[nH]c12,1.19%
15,CCN(C(=O)CSc1nnc(NC2CCCCC2)s1)C1CCS(=O)(=O)C1 (centres unmarked),2.2%
16,O=c1[nH]c(=O)n(CCc2ccc(F)cc2)c(O)c1/C=N/N1CCCCC1,11.7%
17,CN(C)CCCN(C(=O)c1sc2ccccc2c1Cl)c1nc2c(F)cccc2s1.Cl,8.6%
18,Cc1ccc(S(=O)(=O)CC(O)COc2ccc(F)cc2Cl)c(C)c1 (centres unmarked),7.06%
19,COc1cccc(NC(=O)CN2CCN(c3ccc(F)cc3)CC2)c1,2.77%
20,Cc1ccccc1OCC(=O)OCC(=O)c1ccc[nH]1,10.2%
21,O=C(N/C(=C/c1cccc([N+](=O)[O-])c1)C(=O)N1CCCC1)c1ccccc1,-0.775%
22,O=C(Nc1cccc(NC(=O)c2ccccc2Cl)c1)c1ccc(F)cc1,7.98%
23,O=C(/C=C/c1ccco1)Nc1cccc(S(=O)(=O)N2CCOCC2)c1,-5.85%
